Records with an inconclusive call do not appear. The source made the active and inactive calls. Calls follow the shape of the dose curve; as a rule, active = well fitted activation curve with a large enough effect; inconclusive = small, poorly fitted or top-dose-only effect; inactive = no such curve, though single readings can be large or run the other way. Starred links: 1 amine or outer side, 2 acyl side, 3 side chain; linkers in the order of their positions; H or OH if unused. Positions of bridges follow the written chain, without caps; N, C: chain ends. Non-standard residues stand in square brackets, D forms with d. Residues, ends and D or L forms follow the SMILES beside them. Chains are numbered I, II in the order given. Actinocin(9to1) = Cc1c2oc3c(C)ccc(C(=O)[*:1])c3nc-2c(C(=O)[*:2])c(N)c1=O; NMeV = CN[C@H](C(=O)O)C(C)C; Sar = CNCC(=O)O
Potency is read from the fitted curve at half-maximal effect.

Sequence of Cellular tumor antigen p53 (Homo sapiens) (P04637 whole entry, looked up): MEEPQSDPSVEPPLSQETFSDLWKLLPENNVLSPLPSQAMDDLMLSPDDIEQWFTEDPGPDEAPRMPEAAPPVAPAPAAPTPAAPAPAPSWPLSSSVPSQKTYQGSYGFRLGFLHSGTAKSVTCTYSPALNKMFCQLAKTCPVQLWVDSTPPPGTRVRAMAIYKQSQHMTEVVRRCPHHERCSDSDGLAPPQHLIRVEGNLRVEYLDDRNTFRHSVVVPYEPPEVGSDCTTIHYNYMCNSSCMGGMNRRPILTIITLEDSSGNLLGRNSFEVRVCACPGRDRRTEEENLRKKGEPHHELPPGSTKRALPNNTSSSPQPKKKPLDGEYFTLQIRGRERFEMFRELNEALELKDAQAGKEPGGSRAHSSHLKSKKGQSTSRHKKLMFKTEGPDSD

In the assay the target is Cellular tumor antigen p53 (Homo sapiens) (UniProt P04637). Kind of assay: Primary qHTS for small molecule compounds that upregulate eGFP-tagged delta133p53alpha (in N-terminal) cells. (AID 2060322). Also: nearly all actives have a fitted effect of over 75% in size.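 As to activation: series mostly up to about 56 µM; 0% = DMSO vehicle and 100% = reference activator.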 Particulars: NCI-H358 eGFP-delta133p53alpha fluorescence, 24 h; activation: active compounds read high. The procedure, abridged:
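NCI-H358 cells pre-induced 24 h with 10 ng/ml doxycycline for eGFP-delta133p53alpha, plated dox-free and exposed 24 h at 37C to titrated compounds. Fixed, Hoechst-stained; gated GFP peak intensity by laser scanning cytometry, normalized to DMSO (0%) and 57.5 uM 5-azacytidine (100%).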
A general note: In qHTS, concentration-response curves come from the screen itself.
On to `CC(C)N(CCCNC(=O)Nc1ccc(C(C)(C)C)cc1)C[C@H]1O[C@@H](n2cc(Br)c3c(N)ncnc32)[C@H](O)[C@H]1O`, for which the activation was -20.1% (inactive).

Regarding `Nc1ccc(S(=O)(=O)Nc2ccc(Cl)nn2)cc1`, the activation was 2.51% (inactive).

On to `COc1ccc(-c2oc3c(CC=C(C)C)c(OC4O[C@H](CO)[C@@H](O)[C@H](O)[C@@H]4O)cc(O)c3c(=O)c2OC2O[C@@H](C)[C@H](O)[C@@H](O)[C@@H]2O)cc1` (stereo not given in full), for which the activation is -27.6% (inactive).

Regarding `CCCc1ncc(C(=O)O)s1`, the activation is -8.37% (inactive).

On to `Cc1ccccc1OCC(O)CO` (stereo not given), for which the activation was 13% (inactive).

As for `CC(C)OC(=O)CCCC=CC[C@@H]1[C@H](C=C[C@@H](O)COc2cccc(C(F)(F)F)c2)[C@H](O)C[C@@H]1O`, the activation was -7.59% (inactive).

`Cc1c(-c2cccc3c(CCCOc4cccc5ccccc45)c(C(=O)O)n(Cc4cccnc4)c23)c(COc2ccc(N3CCN([S+](=O)([O-])N(C)C)CC3)cc2)nn1C`: the activation was -39.2% (inactive).

With `Cc1c(C)c2c(c(C)c1OC(=O)CCC(=O)OCCO)CC[C@@](C)(CCC[C@H](C)CCC[C@H](C)CCCC(C)C)O2`, the activation was -20.9% (inactive).

Consider `CN1CCN(C2=Nc3cc(F)ccc3Cc3ccccc32)CC1`, for which the activation is -11.9% (inactive).

Regarding `CC(=O)Nc1c(I)cc(I)c(C(=O)O)c1I`, the activation is -3.95% (inactive).

`CNC1[C@H](O)C(O[C@@H]2C(O)C(O[C@H]3O[C@H]([C@@H](C)NC)CC[C@H]3N)[C@@H](N)C[C@H]2N)OC[C@]1(C)O` (stereo not given in full): the activation was -1.3% (inactive).

In the case of `CC(C)n1c(/C=C/[C@@H](O)C[C@@H](O)CC(=O)O)c(-c2ccc(F)cc2)c2ccccc21`, the activation is -1.69% (inactive).

In the case of `CCn1cc(-c2cccc(C(F)(F)F)c2)c2sc(C(N)=NC3CCS(=O)(=O)CC3)cc2c1=O`, the activation was 12.3% (inactive).

For the compound `Nc1ccc(S(=O)(=O)NCc2ccccc2)cc1`, the activation is -10% (inactive).

For `Cc1c2oc3c(C)ccc(C(=O)N[C@@H]4C(=O)N[C@H](C(C)C)C(=O)N5CCC[C@H]5C(=O)N(C)CC(=O)N(C)[C@@H](C(C)C)C(=O)O[C@@H]4C)c3nc-2c(C(=O)N[C@@H]2C(=O)N[C@H](C(C)C)C(=O)N3CCC[C@H]3C(=O)N(C)CC(=O)N(C)[C@@H](C(C)C)C(=O)O[C@@H]2C)c(N)c1=O` (I: T[dV]P[Sar][NMeV] / II: T[dV]P[Sar][NMeV]; ester I:1-I:C, II:1-II:C; linker I:N-II:N via Actinocin(9to1)), the Potency is 11 nM (active).

In the case of `CC(C)=CCC/C(C)=C/CC/C(C)=C/CCC(=O)OC/C=C(\C)CCC=C(C)C`, the activation was 0.565% (inactive).

Regarding `CCOC(=O)CN1CCCC1=O`, the activation was -0.837% (inactive).

On to `Nc1ccc(S(=O)(=O)Nc2cnc3ccccc3n2)cc1`, for which the activation is -24.3% (inactive).

On to `CC1(C)CO[C@@H](CC(=O)O)CN1`, for which the activation is -5.86% (inactive).

As to `CN(C)CCN(Cc1ccccc1)c1ccccn1`, the activation was 24.3% (inactive).

On to `CCCCC(CC)COC(=O)c1ccccc1O` (stereo not given), for which the activation was -22.6% (inactive).

Take `Cn1cc(C=C2C(=O)Nc3cccnc32)c2ccccc21`: the Potency is 24300 nM (active).

For the compound `Nc1ccc(C(=O)N2CC3CC(CN(Cc4ccccc4)C3)C2)cc1`, the activation was -6.21% (inactive).

As to `O=C(CCOCCOCCOCCOCCC(=O)Nc1c(I)cc(I)c(C(=O)O)c1I)Nc1c(I)cc(I)c(C(=O)O)c1I`, the activation is -9.21% (inactive).

With `COC(=O)c1ccccc1C(=O)c1ccc(OCCN2CCCCC2)cc1`, the activation is -14.1% (inactive).

In the case of `CC[C@]12C=CCN3CC[C@@]4(c5cc([C@@]6(C(=O)OC)C[C@H]7C[C@@H](C(C)(F)F)CN(Cc8c6[nH]c6ccccc86)C7)c(OC)cc5N(C)[C@H]4[C@@](O)(C(=O)OC)[C@H]1OC(C)=O)[C@@H]32`, the activation was -7.99% (inactive).

For the compound `COc1cccc2c1C(=O)c1c(O)c3c(c(O)c1C2=O)C[C@@](O)(C(=O)CO)C[C@H]3O[C@H]1C[C@H](N)[C@H](O)[C@H](C)O1`, the activation is -35.6% (inactive).

For `O=C(CCCN1CCC(O)(c2ccc(Br)cc2)CC1)c1ccc(F)cc1`, the activation was 3.35% (inactive).

With `COC(=O)/C=C(/C)N`, the activation was 8.47% (inactive).

For `Cc1ccc(C(C)C)c(O)c1`, the activation is -8.47% (inactive).

Consider `CC1(C)S[C@@H]2[C@H](NC(=O)C(c3ccccc3)S(=O)(=O)O)C(=O)N2[C@H]1C(=O)O` (stereo not given in full), for which the activation is -13% (inactive).

In the case of `Cc1c(Cn2ccnc2)c2ccccc2n1CCC(=O)O`, the activation was -8.47% (inactive).

Turning to `CCCOC(=O)c1ccccc1`, the activation is -2.82% (inactive).

For `Oc1ccc(C(O)CNCCCCCCNCC(O)c2ccc(O)c(O)c2)cc1O` (stereo not given), the activation is 2.82% (inactive).

As to `Nc1nc2ccc(Cl)cc2c2nc(-c3ccco3)nn12`, the Potency is 1690 nM (active).

`CNCCN1CCC(OCc2ccccc2)CC1`: the activation was -13.4% (inactive).

Consider `Cc1c(N)cccc1C(F)(F)F`, for which the activation is -19.8% (inactive).

For the compound `CC(C)=CCC1C(=O)N(c2ccccc2)N(c2ccccc2)C1=O`, the activation is -15.3% (inactive).

`O=C1c2ccccc2S(=O)(=O)N1CCCCN1CCN(c2ncccn2)CC1`: the activation was 13.4% (inactive).

Regarding `O=C(c1ccc(F)cc1)C1CCN(CCn2c(=S)[nH]c3ccccc3c2=O)CC1`, the activation is -8.47% (inactive).

Source of the values: PubChem BioAssay (NCATS).
